The nature of assay [1]: compounds binding Alexa647 anti-His antibody – biochemical, small-molecule microarray, 635 nm fluorescence, artefact control for SMM control protein annotation, primary screen (AID 1128).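 Note: score merges feature fluorescence with signal-to-noise for each printed compound spot.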 The conditions noted are these: higher = more signal.
Assay [2] concerns Human papillomavirus type 1a E7 protein (residues 1-88). Description: HPV1a E7 small-molecule binders, primary screen, biochemical, small-molecule microarray, residues 1-88, 635 nm (AID 1129). The conditions noted are these: small-molecule microarray binding, fluorescence 635 nm; higher = more signal.
Assay [3] concerns the target Focal adhesion kinase 1 (Homo sapiens) (UniProt Q05397). Description: PTK2 protein binding on printed compound slides – biochemical, small-molecule microarray, 635/667 nm fluorescence, BSA, DTT, primary screen (AID 1130).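 Note: composite of spot emission at 667 nm and signal to noise over triplicate slides.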 The conditions noted are these: 635 nm fluorescence, higher = more signal.
The test system of assay [4] is Fibrinogen (Alexa647-labelled). The experiment in a line: Alexa647-fibrinogen binding to printed small molecules – biochemical, small-molecule microarray, 635/667 nm fluorescence, artefact control for SMM control-protein annotation, profiling panel (AID 1131).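 Note: z-score merges 667 nm fluorescence with per-spot signal-to-noise over triplicate slides.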 The note with it: fibrinogen-A647 binding fluorescence, higher = more signal.
Assay [5] concerns the target Follistatin (Homo sapiens) (UniProt P19883). The experiment in a line: FST protein binding to printed compounds – biochemical, small-molecule microarray, 635/667 nm fluorescence, primary screen (AID 1132). The conditions noted are these: 635 nm fluorescence, higher = more signal.
The target in assay [6] is Fibroblast growth factor 2 (Homo sapiens) (UniProt P09038). The experiment in a line: basic fibroblast growth factor binding to printed compounds – biochemical, small-molecule microarray, 635/667 nm fluorescence, primary screen (AID 1133). The note with it: FGF2, fluorescence 635/667, higher = more signal.
Assay [7] in a line: JC-1 mitochondrial potential readout, lung cancer cells – cell-based, A549, JC-1 fluorescence, basal, 24 h, 100 nL, profiling panel (AID 1138).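 Note: A549 lung adenocarcinoma cells under basal conditions with no added stimulus; test concentration not given here.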 The note with it: higher = more signal.
In another assay the test system is Lefty1. The experiment in a line: Lefty1 protein binding to printed compounds – biochemical, small-molecule microarray, 635/667 nm fluorescence, primary screen (AID 1139). The conditions noted are these: fluorescence 635/667, higher = more signal.
Assay [8] has as its system wheat germ agglutinin (Triticum aestivum), Alexa647-labelled. Description: Alexa647-WGA lectin binding to printed small molecules – biochemical, small-molecule microarray, 635/667 nm fluorescence, artefact control for SMM control-protein annotation, profiling panel (AID 1140).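 Note: score merges 667 nm feature emission with signal to noise over triplicate slides.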 The note with it: WGA-A647 binding, 635 nm fluorescence, higher = more signal.
The target of assay [9] is Luciferin 4-monooxygenase (Photinus pyralis) (UniProt P08659). Description: inhibition of purified Photinus pyralis luciferase – biochemical, luminescence, purified enzyme, 2006 set, primary screen (AID 1141).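 Note: cell-free assay with purified firefly luciferase at 100 ng per well in PBS; test concentration not given here.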 The note with it: purified firefly luciferase, SteadyGlo luminescence, 30 min; higher = more signal, called active from +8 up or from −8 down.
In assay [10] the test system is Wnt5a (protein binding on small-molecule microarray). The experiment in a line: small molecules binding Wnt5a protein – biophysical, small-molecule microarray, 635/667 nm fluorescence, primary screen (AID 1142).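 Note: fluorescence read at 667 nm with signal to noise per printed feature.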 The note with it: 635 nm fluorescence, higher = more signal.
A short description of assay [11]: ATP-based viability of Huh7 replicon cells – cell-based, CellTiter-Glo luminescence, basal, 48 h, cytotoxicity control for HCV replication inhibitor project, primary screen (AID 1143).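 Note: Huh7 hepatoma cells carrying a hepatitis C replication reporter with no stimulus; test concentration not given here.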 The conditions noted are these: higher = more signal, called active from +8 up or from −8 down.
Assay [12] is described as follows: Pseudomonas biofilm growth suppression – PAO1 strain, BacTiter-Glo luminescence, LB-PBS, primary screen (AID 1144). The conditions noted are these: P. aeruginosa PAO1 biofilm, 12 h, higher = more signal.
Assay [13] is described as follows: basal CRE-LacZ reporter activity in PC12 – cell-based, unstimulated, primary screen (AID 1145). The note with it: no forskolin, luminescence, 4.5 h, higher = more signal, called active from +8 up or from −8 down.
Assay [14] in a line: forskolin-driven CRE-LacZ activity in PC12 – cell-based, CRE-LacZ reporter, forskolin-stimulated, primary screen (AID 1146).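 Note: PC12 cells with 6xCRE LacZ reporter stimulated by forskolin 10 µM; beta-galactosidase reporter signal reflecting CREB driven transcription.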 The note with it: luminescence, 4.5 h, higher = more signal, called active from +8 up or from −8 down.
The target in assay [15] is Streptavidin (Streptomyces avidinii) (UniProt P22629). Description: compounds binding control protein streptavidin – biophysical, small-molecule microarray, 635/667 nm fluorescence, artefact control for SMM compound annotation, primary screen (AID 1147).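 Note: signal reflects streptavidin binding to arrayed compounds as a control protein.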 The conditions noted are these: higher = more signal.
Assay [16] in a line: probe aInhba binding on compound microarray – biochemical, small-molecule microarray, 635/667 nm fluorescence, primary screen (AID 1148).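 Note: score merges 667nm spot fluorescence with signal-to-noise for antibody binding to printed compounds.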 The conditions noted are these: higher = more signal.
Assay [17] deals with Torsin-1A (Homo sapiens) (UniProt O14656). The experiment in a line: TOR1A wild-type binding on microarray – cell lysate, small-molecule microarray, lysate, 635/667 nm, primary screen (AID 1149). The conditions noted are these: COS7 hTOR1A-WT lysate, 635 nm fluorescence, higher = more signal.
Assay [18] has the same target. Description: torsin A mutant lysate binding on microarrays – cell lysate, small-molecule microarray, COS7 lysate, 635/667 nm fluorescence, primary screen (AID 1150).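 Note: score pools 667 nm emission and signal to noise measuring lysate protein binding.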 The conditions noted are these: COS7 hTOR1A mutant lysate, 635 nm fluorescence, higher = more signal.
The subject of assay [19] is Sonic hedgehog protein (Shh). The experiment in a line: Sonic hedgehog microarray binding compounds – biochemical, small-molecule microarray, 635/667 nm fluorescence, primary screen (AID 1151).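 Note: Shh protein binding to compounds spotted on small-molecule microarray slides; score combines spot fluorescence intensity with signal-to-noise across triplicate slides.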 The note with it: 635 nm fluorescence, higher = more signal.

Each structure is given as a SMILES string. The source made the active and inactive calls. Unless noted, the rule behind the calls is not given here.

Chain of Follistatin (Homo sapiens) (P19883 whole entry, looked up): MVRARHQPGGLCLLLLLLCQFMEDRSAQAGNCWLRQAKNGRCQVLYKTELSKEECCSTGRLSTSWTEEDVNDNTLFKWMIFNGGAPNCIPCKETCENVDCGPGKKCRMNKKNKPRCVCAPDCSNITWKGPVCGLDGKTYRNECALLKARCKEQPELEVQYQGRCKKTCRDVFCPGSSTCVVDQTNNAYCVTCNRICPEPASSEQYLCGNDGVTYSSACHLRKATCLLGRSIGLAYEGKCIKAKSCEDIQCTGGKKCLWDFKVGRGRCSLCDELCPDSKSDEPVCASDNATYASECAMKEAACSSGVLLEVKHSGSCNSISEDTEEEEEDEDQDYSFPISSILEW
Chain of Focal adhesion kinase 1 (Homo sapiens) (Q05397 whole entry, looked up): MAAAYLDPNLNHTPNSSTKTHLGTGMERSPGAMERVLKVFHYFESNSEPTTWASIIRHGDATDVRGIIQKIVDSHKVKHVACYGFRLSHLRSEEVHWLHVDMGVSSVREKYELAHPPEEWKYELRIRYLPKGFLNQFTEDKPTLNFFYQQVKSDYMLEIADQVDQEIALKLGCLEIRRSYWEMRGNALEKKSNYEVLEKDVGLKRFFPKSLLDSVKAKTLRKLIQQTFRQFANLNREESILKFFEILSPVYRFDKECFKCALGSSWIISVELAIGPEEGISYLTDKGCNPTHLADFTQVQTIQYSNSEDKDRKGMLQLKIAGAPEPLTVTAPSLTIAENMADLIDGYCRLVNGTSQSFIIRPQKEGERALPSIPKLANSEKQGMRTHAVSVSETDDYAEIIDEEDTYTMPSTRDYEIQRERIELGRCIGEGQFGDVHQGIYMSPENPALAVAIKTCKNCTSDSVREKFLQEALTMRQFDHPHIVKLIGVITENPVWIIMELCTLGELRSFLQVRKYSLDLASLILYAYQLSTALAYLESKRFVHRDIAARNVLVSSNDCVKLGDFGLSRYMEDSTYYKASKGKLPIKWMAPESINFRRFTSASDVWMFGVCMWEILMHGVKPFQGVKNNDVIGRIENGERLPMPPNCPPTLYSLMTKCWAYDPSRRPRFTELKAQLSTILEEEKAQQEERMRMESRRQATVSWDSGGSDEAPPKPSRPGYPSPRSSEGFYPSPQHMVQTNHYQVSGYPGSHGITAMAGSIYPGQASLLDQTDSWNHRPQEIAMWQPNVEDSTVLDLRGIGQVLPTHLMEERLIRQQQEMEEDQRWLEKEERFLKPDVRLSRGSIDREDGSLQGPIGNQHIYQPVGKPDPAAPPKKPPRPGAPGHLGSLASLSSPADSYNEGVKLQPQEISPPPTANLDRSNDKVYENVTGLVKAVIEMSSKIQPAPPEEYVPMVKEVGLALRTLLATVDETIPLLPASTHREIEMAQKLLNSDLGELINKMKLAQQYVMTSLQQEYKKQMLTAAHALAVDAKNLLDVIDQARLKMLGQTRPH
Chain of Fibroblast growth factor 2 (Homo sapiens) (P09038 whole entry, looked up): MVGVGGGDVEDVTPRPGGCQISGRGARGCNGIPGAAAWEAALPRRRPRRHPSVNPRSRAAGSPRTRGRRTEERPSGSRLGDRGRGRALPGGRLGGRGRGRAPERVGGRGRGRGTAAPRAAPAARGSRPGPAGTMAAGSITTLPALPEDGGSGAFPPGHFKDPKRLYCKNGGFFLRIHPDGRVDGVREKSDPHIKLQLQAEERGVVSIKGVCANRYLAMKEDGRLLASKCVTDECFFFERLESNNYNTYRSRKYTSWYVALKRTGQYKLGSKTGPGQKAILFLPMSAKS
Chain of Torsin-1A (Homo sapiens) (O14656 whole entry, looked up): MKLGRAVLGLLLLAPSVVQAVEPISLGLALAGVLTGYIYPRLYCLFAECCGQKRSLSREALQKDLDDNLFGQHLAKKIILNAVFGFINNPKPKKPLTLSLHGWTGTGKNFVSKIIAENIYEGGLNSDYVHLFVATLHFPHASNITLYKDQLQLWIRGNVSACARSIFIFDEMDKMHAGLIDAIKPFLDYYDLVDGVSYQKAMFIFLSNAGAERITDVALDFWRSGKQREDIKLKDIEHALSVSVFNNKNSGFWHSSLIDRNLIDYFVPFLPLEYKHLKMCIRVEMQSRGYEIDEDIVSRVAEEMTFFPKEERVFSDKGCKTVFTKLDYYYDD
Chain of Luciferin 4-monooxygenase (Photinus pyralis) (P08659 whole entry, looked up): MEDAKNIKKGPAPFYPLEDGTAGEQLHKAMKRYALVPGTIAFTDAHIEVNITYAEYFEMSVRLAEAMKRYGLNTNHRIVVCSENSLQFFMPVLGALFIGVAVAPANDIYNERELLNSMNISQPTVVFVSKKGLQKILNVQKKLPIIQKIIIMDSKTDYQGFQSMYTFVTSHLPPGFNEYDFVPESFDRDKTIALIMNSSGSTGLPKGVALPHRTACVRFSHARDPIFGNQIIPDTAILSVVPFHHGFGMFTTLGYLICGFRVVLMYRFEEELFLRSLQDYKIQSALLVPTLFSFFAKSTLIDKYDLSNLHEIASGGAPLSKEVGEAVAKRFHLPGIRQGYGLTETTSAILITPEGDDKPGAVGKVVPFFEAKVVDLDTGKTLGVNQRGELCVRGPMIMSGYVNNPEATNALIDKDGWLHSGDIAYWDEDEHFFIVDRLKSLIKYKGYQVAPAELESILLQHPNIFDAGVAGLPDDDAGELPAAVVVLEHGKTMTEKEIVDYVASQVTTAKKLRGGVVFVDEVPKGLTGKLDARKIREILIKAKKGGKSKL
Chain of Streptavidin (Streptomyces avidinii) (P22629 whole entry, looked up): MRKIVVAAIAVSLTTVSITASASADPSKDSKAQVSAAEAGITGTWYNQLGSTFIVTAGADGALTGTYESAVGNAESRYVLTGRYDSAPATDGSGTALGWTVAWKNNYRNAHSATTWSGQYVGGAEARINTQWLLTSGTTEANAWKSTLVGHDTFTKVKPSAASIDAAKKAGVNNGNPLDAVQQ

In the case of `C=CCOC(=O)[C@@H]1[C@H]2C(=O)O[C@H](c3ccccc3)[C@H](c3ccccc3)N2[C@H](c2ccc(OCCOC(=O)[C@H]3C[C@H]4C(=O)N[C@@H](CCCCN(C)C)C(=O)N4[C@H]3c3cccc(OCCO)c3)cc2)[C@@]12C(=O)Nc1ccc(I)cc12`, the composite z-score in [1] came out at 2.94; in [2] it was 1.17; in assay [3], 0.319; in assay [4], 0.758; in [5] it was 1.48; in assay [6], 1.59. In addition, the composite z-score in the assay on Lefty1 is 1.49; in assay [8], 0.768; in assay [10] it was 0.402; in assay [15], 0.458; in assay [16], 0.019; in the assay with Torsin-1A (Homo sapiens) [17], 1.61. For the same molecule, the composite z-score was 1.52 with Torsin-1A (Homo sapiens) [18] and 2.05 in assay [19]. For the same molecule, the z-score was -0.717 in assay [7]; -0.517 (inactive) in assay [9]; -0.015 (inactive) in assay [11]; 0.172 (inactive) in assay [12]; -0.801 (inactive) in assay [13]; 0.387 (inactive) in assay [14].
Regarding `COCCOC(=O)N1C(=O)[C@@]2(c3ccccc31)[C@H](c1ccc(OCCO)cc1)N1[C@H](c3ccccc3)[C@H](c3ccccc3)OC(=O)[C@H]1[C@@H]2C(=O)Nc1nc2ccccc2s1`, the composite z-score in [1] was found to be 1.6; in assay [2], 1.2; in assay [3], 0.72; in assay [4] it was 0.942; in [5], 1.24; in [6] it was 1.05. The composite z-score in the assay with Lefty1 was 0.518; in assay [8], 0.433; in [10] it was 0.528; in [15], 0.962; in assay [16], 0.239; with Torsin-1A (Homo sapiens) [17], 0.73. The results for the composite z-score (with Torsin-1A (Homo sapiens) [18]; in assay [19]) were 0.558 and 1.1, respectively. For the same molecule, the z-score is -2.22 in assay [7]; -2.98 (inactive) in assay [9]; -1.49 (inactive) in assay [11]; -0.58 (inactive) in assay [12]; 0.505 (inactive) in assay [13]; 11.9 (active) in [14].
With `CC(C)CNC(=O)[C@@H]1c2ccccc2C(=O)N(Cc2cc(F)cc(C(F)(F)F)c2)[C@H]1c1ccc(CO)cc1`, the composite z-score in assay [1] was 0.437; in assay [2], 0.538; in assay [3] it was 0.0403; in assay [4], 0.626; in assay [5], 1.02; in assay [6] it was 0.721. In addition, the composite z-score in the assay with Lefty1 was -0.0543; in [8] it was 0.042; in assay [10], 0.342; in assay [15] it was 0.111; in [16], 0.117; with Torsin-1A (Homo sapiens) [17], 0.71. For the same molecule, the results for the composite z-score (with Torsin-1A (Homo sapiens) [18]; in assay [19]) were 0.192 and 0.465, respectively. Also, the z-score in assay [7] is 2.47; in [9] it was -1.38 (inactive); in assay [11], -0.959 (inactive); in assay [12], 0.96 (inactive); in [13], 0.001 (inactive); in [14], -0.372 (inactive).
As to `COC1(C)CN(Cc2ccccc2Br)[C@H](/C=C/c2ccccc2)[C@H](Cc2ccccc2)O1` (stereo not given in full), the composite z-score in assay [1] was 0.258; in assay [2], -0.561; in assay [3], 0.106; in [4], -0.291; in assay [5] it was -0.598; in [6], -0.375. Also, the composite z-score is 0.0787 in the assay on Lefty1; 0.0565 in assay [8]; -0.243 in assay [10]; -0.332 in assay [15]; -0.0719 in assay [16]; -0.558 with Torsin-1A (Homo sapiens) [17]. Further, the composite z-score was 0.357 with Torsin-1A (Homo sapiens) [18] and -0.191 in assay [19]. The z-score in [7] was 0.267; in assay [9], -0.238 (inactive); in assay [11], -0.391 (inactive); in [12], -0.198 (inactive); in [13] it was 1.93 (inactive); in [14] it was 0.874 (inactive).
For the molecule `COC(=O)C1(Cc2ccccc2)C=C2C(=C(c3ccccc3)C(=O)C2C)CN1` (stereo not given), the composite z-score is 1.76 in assay [1]; 1.11 in assay [2]; -0.0788 in assay [3]; 0.152 in [4]; -0.111 in [5]; 0.404 in assay [6]. Also, the composite z-score in the assay on Lefty1 is -0.586; in [8] it was 0.943; in assay [10], 2; in [15], 0.509; in [16], 0.862; with Torsin-1A (Homo sapiens) [17], 0.0676. Moreover, the figures for the composite z-score (in the assay with Torsin-1A (Homo sapiens) [18]; in assay [19]) were 0.47 and -0.525, respectively. Moreover, the z-score in assay [7] was 0.408; in assay [9], 1.98 (inactive); in assay [11], -0.541 (inactive); in assay [12] it was 0.125 (inactive); in assay [13], 1.15 (inactive); in assay [14] it was 0.465 (inactive).

Source of the values: PubChem BioAssay.
